Source: PubChem
In the library only some 19% were active in any assay of this set; here they are far more common.
ELG1 repair inh: blocks ELG1-dependent DNA repair in HEK293T cells; HEK293T ELG1-luciferase reporter, luminescence, 16 h; DNA damage induced by 5-fluorouridine; Potency, µM (top dose mostly 46.1 µM), usual class: inhibitors; 2.3% of 330,000 active; AID 504467; note: nearly all actives have a fitted effect of over 55% in size
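HEK293T cells expressing luciferase-tagged ELG1 (2,000/well) received 5-Fluorouridine plus compound or DMSO for 16 hr at 37 °C. Luciferase was read by ONE-Glo luminescence after 30 min at room temperature.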
HT1080 IDH1KD tx: toxicity to HT-1080 IDH1 knockdown cells (counter line); HT-1080 IDH1 knockdown viability, ATP luminescence, 48 h; Potency, µM (titrated, usually from 46.1 µM), most hits filed as cytotoxic; 2% of 360,000 active; AID 686971
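After a 2 h attachment period, IDH1KD HT-1080 cells took pin-transferred compound for 48 h at 37 °C; ATP-based luminescence after 10 min room-temperature reagent incubation reported viability.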
TDP1 cell CPT: growth inhibition of DT40 Tdp1-/-;hTDP1 cells with camptothecin (screen for TDP1 inhibitors); chicken DT40 Tdp1-/-;hTDP1 cells + 20 nM CPT, ATP luminescence, 48 h; Potency, µM (series often up to 46.2 µM), actives largely listed as inhibitors; 12% of 420,000 active; note: nearly all actives have a fitted effect of over 55% in size
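Chicken DT40 Tdp1-/- cells stably complemented with human TDP1 were seeded at 400 cells/well in medium containing 20 nM camptothecin, exposed to pin-transferred compounds, and grown at 37 °C for at least 48 hr. Viability was read as ATP luminescence.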
IL1B secr inh: inhibitors of inflammasome signaling (IL-1 beta secretion); THP-1 LPS/ATP IL-1B secretion, AlphaLISA, 16 h; active compounds read low; activity change, % at 57.5 µM; 4.7% of 360,000 active; AID 743279; in the data active = activity change below about -50%; inconclusive = mostly about -30% to -49%
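Secreted IL-1B measured by AlphaLISA bead assay after 16 h compound exposure of THP-1 cells; compounds (final up to 57.5 uM) added 1 h before LPS (250 ng/mL) and ATP (1.25 mM) stimulation; lower signal means less secretion.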
DT40 TDP1 no CPT: qHTS for Inhibitors of human tyrosyl-DNA phosphodiesterase 1 (TDP1): qHTS in cells in absence of CPT; AID 686978, 2013; DT40 Tdp1-/- hTDP1 cells, no CPT, ATP luminescence, 48 h; Potency, µM (titrated, usually from 46.2 µM), hits mostly inhibitors; 15% of 420,000 active; note: nearly all actives have a fitted effect of over 55% in size
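Seeded 400 DT40-hTDP1 cells/well (vehicle DMSO, no 20 nM CPT); pinned compounds; ≥48 hr at 37 °C; CellTiter-Glo luminescence as viability measure.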
HT1080-NT tox: kills 2HG-producing HT-1080-NT fibrosarcoma cells; HT-1080-NT fibrosarcoma viability, CellTiter-Glo ATP luminescence, 48 h; Potency, µM (titrated, usually from 46.1 µM), hits mostly cytotoxic; 1.6% of 360,000 active; AID 686970;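 note: NT is the 2HG producing partner of a matched IDH1 knockdown line; nearly all actives have a fitted effect of over 55% in size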
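Viability by CellTiter-Glo luminescence after 48 h compound exposure at 37C of HT-1080-NT cells (750/well, RPMI, 5% FBS). % activity scaled between DMSO wells and medium-only wells, then curve-fitted and categorized by curve class.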
Hits are given with their value; n = inactive; u = inconclusive; x = not tested or not shown; [ ] = remark or other dose. Unless noted, calls come from the whole dose curve; as a rule, active = well fitted curve in the direction sought with a large enough effect; inconclusive = small, poorly fitted or top-dose-only effect, or another doubt; inactive = no such curve, though single readings can be large; an effect the other way counts as inactive or inconclusive.

SMILES	ELG1 repair inh	HT1080 IDH1KD tx	TDP1 cell CPT	IL1B secr inh	DT40 TDP1 no CPT	HT1080-NT tox
C[C@@H]1CN([C@H](C)CO)C(=O)CCCn2nncc2CO[C@H]1CN(C)Cc1cccc(C(=O)O)c1	x	n	n	n	n	n
Cc1nc2c(C(=O)NCCCN(CC(C)C)CC(C)C)cnn2c(C)c1Cc1c(F)cccc1Cl	x	x	23µM	x	21µM	x
Cc1ccc(NCc2nnc3n2CCCCC3)cc1Cl	x	x	n	x	n	x
CC(=O)Nc1ccccc1NC(=O)CN(C)S(=O)(=O)c1ccc(C)cc1	n	n	n	n	n	n
O=C(Nc1ccc(N2CCCC2)cc1)c1cccc(Cl)c1	u	n	n	n	13µM	n
CCc1nn(CC(=O)NCCc2ccc(OC)cc2OC)c(=O)c2cc3sccc3n12	x	x	n	x	n	x
CCOc1ccccc1C(=O)Nc1cc(OC)ccc1OC	u	u	n	n	u	n
COc1ccc(CCNC(=O)C(=O)NCC(c2cccnc2)N2CCN(c3ccccc3)CC2)cc1 (stereo not given)	x	x	23µM	x	18µM	x
Fc1ccc(Sc2ccccc2CNC2=NCCN2)cc1	u	u	12µM	u	18µM	n
Cc1cccc(NC(=O)CSc2cn(CC(=O)N3CCCCCC3)c3ccccc23)c1	x	x	n	x	n	x
O=C(C[C@H]1CC[C@@H]2[C@H](COC[C@H](O)CN2Cc2cccc(F)c2)O1)NCc1cccc(F)c1	x	n	u	n	u	n
CCOC(=O)c1cc(-c2ccccc2)n(CCC(=O)Nc2nc3c(C)cccc3s2)c1C	x	x	13µM	x	13µM	x
CCOc1ccc(N(CC(=O)NCCc2ccccc2)C(=O)CCC(=O)Nc2cc(C)ccn2)cc1	n	n	u	n	u	n
CC(=O)Nc1ccc(NC(=O)c2ccc(S(=O)(=O)N(C)c3ccccc3)cc2)cc1	u	n	u	n	u	n
COc1cccc(CNS(=O)(=O)c2cnc(N)nc2)c1	x	x	n	x	n	x
CC(C)(C)c1nnc(NC(=O)CCS(=O)(=O)c2ccccc2)s1	n	u	7.31µM	-102.6	23.1µM	n
CN1CCN(c2ncc3nc(-c4ccc(Cl)cc4)c(=O)n(Cc4ccc(F)cc4)c3n2)CC1	x	x	n	x	u	x
O=C(NCc1ccccc1Br)c1ccc2c(c1)OCCO2	n	n	n	n	n	n
COCCNc1nc(SC)nc2sc3c(c12)CCN(C)C3	n	n	n	n	n	n
Cc1ccc(C(=O)c2oc3ccccc3c2NC(=O)C(C)Oc2ccccc2Cl)cc1 (stereo not given)	x	x	n	x	n	x
CCOC(=O)N1CCN(C(=O)c2ccccc2-c2ccccc2)CC1	u	7.3µM	3.7µM	n	3.3µM	10µM
O=C(Nc1ccc(CN2CCS(=O)(=O)CC2)cc1)c1ccc(C(F)(F)F)cc1	n	n	u	n	20.6µM	u
COC(=O)[C@H](C)N(Cc1ccc(Cl)c(Cl)c1)S(=O)(=O)CCN1CCN(c2ccccc2)CC1	u	n	u	n	18µM	n
CSc1ncc(Cl)c(C(=O)Nc2ccc(NC(C)=O)cc2)n1	n	n	n	n	n	n
CCOC(=O)Nc1ccc2nc(Sc3ccc(Cl)cc3)sc2c1	n	u	5.8µM	n	5.8µM	u
SMILES	ELG1 repair inh	HT1080 IDH1KD tx	TDP1 cell CPT	IL1B secr inh	DT40 TDP1 no CPT	HT1080-NT tox
C=CCn1c(COc2ccccc2F)nnc1SCC(=O)c1c[nH]c2ccccc12	u	n	25.9µM	n	23.1µM	n
CC(=O)Nc1cccc(-c2ccnc3c2CC(C(=O)NCc2cccc(Cl)c2)O3)c1 (stereo not given)	x	u	3.3µM	n	4.1µM	u
CCC(Oc1ccccc1)C(=O)O/N=C(\N)c1ccc(OC)c(OC)c1 (stereo not given)	n	n	u	n	n	n
C[N+]1=C(/C=C/Nc2ccccc2Cl)C(C)(C)c2ccccc21	n	n	23µM	n	12µM	n
Cc1nc(N)sc1C(=O)N/N=C/c1ccc([N+](=O)[O-])cc1	n	n	n	n	n	n
O=C(c1cccnc1)N1CCN(c2ccc(Cl)cc2)CC1	n	n	u	n	u	n
CCCNC(=O)C1(C)CCN(C(=O)c2ccccc2OC)C1 (stereo not given)	x	n	n	n	n	n
Cc1ccccc1CNCCSc1nnnn1-c1ccccc1	x	x	n	x	n	x
COc1ccc(/C=N/NC(=O)c2cccc([N+](=O)[O-])c2)cc1OS(=O)(=O)c1ccc(C)cc1	u	u	4.1µM	n	2.6µM	u
CC(=O)N/C(=C\c1ccc(F)cc1)C(=O)OCc1ccccc1	n	n	n	u	n	n
COC(=O)c1ccccc1NC(=O)c1nc(S(=O)(=O)Cc2ccccc2)ncc1Cl	n	n	2.9µM	n	1.3µM	n
CCOC(=O)c1ccc(NC(=O)CCn2ccc(C)n2)cc1	x	x	n	x	n	x
CCS(=O)(=O)c1ncc(Cl)c(C(=O)Nc2ccc(S(=O)(=O)N3CCCC(C)C3)cc2)n1 (stereo not given)	u	4.6µM	0.92µM	-104	2.3µM	2.6µM
CCCn1c(N)c(N(CCOC)C(=O)CCC2CCCCC2)c(=O)[nH]c1=O	n	n	n	n	n	n
COc1ccc(F)cc1-c1cc(C(=O)N2CCc3ccccc3C2)[nH]n1	x	n	u	n	u	u
CCN(CC)S(=O)(=O)c1cc(NC(=O)C(=O)c2c(-c3ccccc3)cc3ccccn23)ccc1C	16µM	n	21µM	n	23µM	n
CCc1nc(CNC(=O)C2CCC(=O)N(Cc3cccc(OC)c3)C2)no1 (stereo not given)	u	n	n	n	n	n
CCOc1ccc(CCNCc2c(C(=O)O)c(C)n(Cc3ccccc3F)c2C)cc1	x	x	n	x	n	x
CCn1c(CNc2ccc(Cl)cc2)nnc1SCc1ccccc1	u	n	u	-76	u	n
Cc1nn2c(-c3cccc(NC(=O)c4ccccc4)c3)nnc2c2ccccc12	x	x	4.61µM	x	2.91µM	x
O=C(CN1C(=O)NC2(CCCC2)C1=O)OCc1ccc(Cl)c(Cl)c1	u	n	16µM	n	21µM	n
Nc1ccc(Nc2nc(-c3ccncc3)cs2)cc1	u	u	u	u	18µM	u
CCOCCCNC(=O)c1cccc(OC2CCN(S(C)(=O)=O)CC2)c1	u	n	n	n	n	n
O=c1cc(NS(=O)(=O)c2ccccc2)nc(SCc2ccc(Cl)cc2)[nH]1	u	n	n	-56	n	n
Nc1ccc(N=Nc2ccccc2)cc1[N+](=O)[O-]	x	n	n	n	n	n
COc1ccc(C(C)(O)c2nc(-c3csc4ccccc34)cs2)cc1 (stereo not given)	x	16µM	2.9µM	n	4.6µM	u
